Results: the supplement of paper PMC12669032

Tests used:
Experiment in all cases: growth AUC relative to DMSO control (median of replicates) (fraction); higher = more growth (less inhibition), active = hit call of the paper
Details in all cases: 20 µM; 24 h;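 active = AUC reduced over 20% with Padj below 0.05 in at least 2 of 3 replicates; inactive = otherwise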
[1] = system: Akkermansia muciniphila
In short: (§1)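 Three biological replicates, each grown on a separate day, were combined as a median for every value. In each, a gut bacterial monoculture in mGAM started at OD600 0.05 and grew anaerobically at 37 °C with 20 µM compound (1% DMSO), with OD600 read hourly over 24 h. Area under the growth curve was normalised against the plate median of solvent-only wells, or against row and column medians on the industrial chemical plate, after the minimum OD was set to 0.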

[2] = system: Bacteroides caccae
In short: as §1

[3] = system: Bacteroides clarus
In short: as §1

[4] = system: Bacteroides dorei
In short: as §1

[5] = system: Bacteroides stercoris
In short: as §1

[6] = system: Bacteroides thetaiotaomicron
In short: as §1

[7] = system: Bacteroides uniformis
In short: as §1

[8] = system: Bifidobacterium longum subsp. longum
In short: as §1

[9] = system: Clostridium difficile
In short: as §1

[10] = system: Collinsella aerofaciens
In short: as §1

Measured: growth AUC

COP(=O)(OC)C(O)C(Cl)(Cl)Cl (stereo not given)
inactive: [1] 0.955 | [2] 1.04 | [3] 1.01 | [4] 1 | [5] 1.01 | [6] 1.01 | [7] 1.02 | [8] 1.02 | [9] 1 | [10] 1.01

C/C(=N\NC(=O)Nc1cc(F)cc(F)c1)c1ncccc1C(=O)[O-].[Na+]
inactive: [1] 1.33 | [2] 1 | [3] 1.01 | [4] 0.77 | [5] 1.05 | [6] 1.01 | [7] 0.946 | [8] 0.987 | [9] 1 | [10] 0.965

Cc1ccccc1CO[C@@H]1C[C@@]2(C(C)C)CC[C@]1(C)O2 (mixture of isomers)
inactive: [1] 1.08 | [2] 0.955 | [3] 0.967 | [4] 0.977 | [5] 1.02 | [6] 1.01 | [7] 0.997 | [8] 1.03 | [9] 1.04 | [10] 1.01

COP(=S)(OC)Oc1cc(Cl)c(Cl)cc1Cl
inactive: [1] 1.09 | [2] 0.936 | [3] 1.02 | [4] 0.947 | [5] 1.17 | [6] 1.03 | [7] 0.939 | [8] 0.947 | [9] 1.02 | [10] 1.04
